Assay outcomes deposited in PubChem by National Center for Advancing Translational Sciences (NCATS).
This is a sample that favours compounds with a hit; in the whole collection about 19% have one here.
HT1080NT lethal – kills 2HG-producing HT-1080-NT fibrosarcoma cells | HT-1080-NT fibrosarcoma viability, CellTiter-Glo ATP luminescence, 48 h | Potency, µM (series often up to 46.1 µM), for inactives: top-dose activity, negative = less viability, most hits filed as cytotoxic | hit rate 1.6% among 360,000 | AID 686970;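 further: NT is the 2HG producing partner of a matched IDH1 knockdown line; potency means the concentration at half of the fitted maximal effect; 0% = DMSO-treated cells and -100% = media-only wells without cells; nearly all actives have a fitted effect of over 55% in size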
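HT-1080-NT; 750 cells/well; 5% FBS RPMI; 48 h compound, 37 degrees C; CellTiter-Glo luminescence; curve fitting and curve-class assignment.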
IL1B secr inh – inflammasome signaling inhibition, IL-1 beta readout; THP-1 LPS/ATP IL-1B secretion, AlphaLISA, 16 h; hits give low values; activity change, % at 57.5 µM; hit rate 4.7% among 360,000; AID 743279; in the data active means activity change below about -50%; inconclusive means mostly about -30% to -49%
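Secreted IL-1B measured by AlphaLISA bead assay after 16 h compound exposure of THP-1 cells; compounds (final up to 57.5 uM) added 1 h before LPS (250 ng/mL) and ATP (1.25 mM) stimulation; lower signal means less secretion.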
TDP1 cell CPT – DT40-hTDP1 cell growth loss with CPT; chicken DT40 Tdp1-/-;hTDP1 cells + 20 nM CPT, ATP luminescence, 48 h; Potency, µM (top dose mostly 46.2 µM), for the others: at the top dose activity change, negative = growth inhibition, usual class: inhibitors; hit rate 12% among 420,000; further: potency means the concentration at half of the fitted maximal effect; nearly all actives have a fitted effect of over 55% in size
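Chicken DT40 Tdp1-/- cells complemented with human TDP1, 400 cells/well, exposed to compounds plus 20 nM camptothecin for at least 48 h at 37 C; viability read as ATP content by CellTiter-Glo luminescence.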
HT1080 IDH1KD tx – kills HT-1080 cells with IDH1 knockdown | HT-1080 IDH1 knockdown viability, ATP luminescence, 48 h | Potency, µM (doses to about 46.1 µM), without a hit: at the top dose activity, negative = toxicity, usual class: cytotoxic | AID 686971 | hit rate 2% among 360,000;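 further: potency means the concentration at half of the fitted maximal effect; 0% = DMSO wells and -100% = cell-free medium wells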
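Cytotoxicity counter-line: IDH1KD HT-1080, 48 h, CellTiter-Glo. Curves classed by r2, magnitude and activity.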
DT40 TDP1 no CPT – qHTS for Inhibitors of human tyrosyl-DNA phosphodiesterase 1 (TDP1): qHTS in cells in absence of CPT; DT40 Tdp1-/- hTDP1 cells, no CPT, ATP luminescence, 48 h; Potency, µM (titrated, usually from 46.2 µM), for inactives: at the highest dose activity change, negative = growth inhibition, hits mostly inhibitors; hit rate 15% among 420,000; AID 686978, 2013; further: potency means the concentration at half of the fitted maximal effect; nearly all actives have a fitted effect of over 55% in size
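Stably hTDP1-transfected Tdp1-null chicken DT40 cells were treated with library compounds minus camptothecin and grown for at least 48 hr at 37 °C, after which cellular ATP was quantified by luminescence.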
uPA surface inh – inhibitors of cell surface uPA generation; cell surface uPA generation assay, qHTS; Potency, µM (highest dose often 38.3 µM), for the others: at the top dose activity change, negative = inhibition, hits mostly inhibitors; hit rate 0.31% among 330,000; AID 540303; active means well fitted inhibition curve with a large enough effect; inconclusive means small, poorly fitted or top-dose-only effect; inactive means no such curve, though single readings can be large or run the other way; tested in mouse RAW 264.7 cells; further: potency means the concentration at half of the fitted maximal effect; nearly all actives have a fitted effect of over 55% in size
* = called active by the depositor; i = inactive; u = inconclusive; x = not tested or not shown; ! = not active in a repeat; [ ] = remark or other dose. Unless noted, the call rests on the fitted dose curve; in most records, active means well fitted curve in the direction sought with a large enough effect; inconclusive means small, poorly fitted or top-dose-only effect, or another doubt; inactive means no such curve, though single readings can be large; an effect the other way counts as inactive or inconclusive. Unless noted, on the % scale 0 is the no-effect control and ±100 the full control effect.

SMILES | HT1080NT lethal | IL1B secr inh | TDP1 cell CPT | HT1080 IDH1KD tx | DT40 TDP1 no CPT | uPA surface inh
CC(=O)c1ccc(NC(=O)Cn2ncc3c(C)n(Cc4ccc(F)cc4)c(C)c3c2=O)cc1 | x | x | 1.2% | x | -17.5% | x
CC(CCc1ccccc1)NC(=O)C1CCN(S(=O)(=O)N2CCCCC2)CC1 (configuration not stated) | 9.6% | -56.2* | u | 0.7% | u | -4.3%
COc1ccc(N=C2C(=Nc3ccc(OC)cc3)N(c3ccccc3)C(=S)N2C(=O)c2ccc(Cl)cc2)cc1 | -4.5% | -9.5 | -20.8% | -1.8% | u | 3.5%
Oc1c(N=Nc2ccc(F)cc2)ccc2ccccc12 | -27.4% | 3.6 | 9.2µM* | -14.6% | 14.6µM* | -3.0%
O=C(COc1ccc(Br)cc1)NNC(=O)c1cc(S(=O)(=O)N2CCOCC2)ccc1Cl | 6.1% | 14.9 | -3.8% | 7.6% | 0.5% | 3.0%
COC(=O)C1=C(C)N(c2ccc(Cl)c(Cl)c2)C(=O)C1 | 14.6µM* | -18.5 | 5.17µM* | u | 5.17µM* | -9.0%
CN(C)c1cccc2c(S(=O)(=O)NC(=O)[C@H]3O[C@@H](n4cnc5c(N)ncnc54)[C@H](O)[C@@H]3O)cccc12 | 3.6% | 15.9 | 8.6% | 7.4% | 11.4% | x
Cc1ccc(C)c(N2CCN(C(=O)c3ccc(Nc4nc5ccccc5n5nnnc45)cc3)CC2)c1 | x | x | 2.3% | x | -11.0% | x
COC(=O)c1sc(N)c(C(=O)OC)c1COC(=O)[C@@H](NS(=O)(=O)c1cccc(Cl)c1)C(C)C | u | u | u | -29.0% | 18.4µM* | -2.0%
C[C@@]12C(=O)Nc3ccccc3C(=O)N1[C@H]1c3cc(Cl)ccc3OC[C@@H]1[C@@H]2c1ccccc1 | u | u | u | 18.4µM* | u | u
OC[C@@H]1CN(Cc2ccco2)C[C@H](n2cnc3c(NCc4ccncc4)ncnc32)O1 | 7.6% | 11.6 | 3.7% | 21.1% | 14.2% | x
COCC(=O)N1CCC2(CCN(Cc3nccs3)CC2)CC1 | x | x | -2.6% | x | -4.6% | x
CCOc1ccc(NC(=O)Cn2c(=O)n(Cc3ccco3)c(=O)c3ccc(C(=O)NC4CCCC4)cc32)cc1 | x | x | u | x | -27.4% | x
Cn1c2c(c(=O)c3ccccc31)C[C@@H](O)C(C)(C)O2 | x | x | -14.6%[9.04 µM] | x | -10.1%[9.04 µM] | x
CCOC(=O)c1ccccc1NC(=O)N1CCN2CCCCC2C1 (configuration not stated) | x | x | 20.7% | x | -2.3% | x
CCOC(=O)c1c(C)[nH]c(C)c1S(=O)(=O)N1CCC(C(=O)NCc2ccc(OC)cc2)CC1 | x | x | -5.9% | x | -11.3% | x
CN1C(=O)Cc2cc(S(=O)(=O)N3CCN(c4ccccc4F)CC3)ccc21 | 3.3% | 24.5 | u | 12.6% | -29.5% | 1.1%
Cc1cccc(C(=O)NCC(c2cccs2)N2CCOCC2)c1 (configuration not stated) | -34.3% | 10.0 | -8.3% | u | -17.3% | -9.5%
CN1C(=O)C(C)(C)c2cc(S(=O)(=O)N3CCCC(C(=O)NCc4ccccc4Cl)C3)ccc21 (configuration not stated) | -1.0% | 2.3 | u | -1.9% | 23.1µM* | -6.6%
CCOc1cc2[nH]c(=O)n(CCCCC(=O)N3CCN(c4ccccc4OC)CC3)c(=O)c2cc1OCC | x | x | 13µM* | x | 9.2µM* | x
CCCn1nnc(NC(=S)NC(=O)c2cccs2)n1 | 9.2% | 0.0 | 20.6µM* | 8.1% | 18.4µM* | -0.2%
CCOC(=O)C1=C(CSc2nc3c(cc2C#N)CN(C)CC3)OC(N)=C(C#N)C1c1ccc(Cl)cc1 (configuration not stated) | -4.1% | -6.0 | u | -3.5% | u | 4.4%
C/C(=N\NC(=S)Nc1c(C)cccc1C)c1ccc(O)cc1 | -3.2% | 21.5 | 16.4µM* | -1.9% | u | 11.6%
C=C(C)C1CC=C(C)/C(=N/NC(=O)CCC(=O)Nc2ccccc2Cl)C1 (configuration not stated) | -6.2% | -0.2 | u | -5.6% | u | 5.1%
COCc1cc(C)nc2sc3c(c12)NC(c1ccccc1C(=O)O)N(c1cccc(C(F)(F)F)c1)C3=O (configuration not stated) | x | x | 29.1µM* | x | u | x
SMILES | HT1080NT lethal | IL1B secr inh | TDP1 cell CPT | HT1080 IDH1KD tx | DT40 TDP1 no CPT | uPA surface inh
Cc1cnn(C(=S)NCc2ccc(Cl)cc2)c1 | u | -8.3 | u | u | 23.1µM* | x
CNC(=S)/N=C(/Nc1ccccc1)c1ccccc1 | 5.9% | -68.9* | -19.7% | 6.2% | 6.8% | -1.2%
Cc1ccccc1Cn1cnc2nc3c(cc2c1=O)CC(C)CC3 (configuration not stated) | x | x | 16.4µM* | x | 2.59µM* | x
COc1ccc(C(=O)Oc2cc3c4c(c2)C(C)=CC(C)(C)N4C(=O)C3=O)cc1OC | -0.2% | 10.3 | 4.61µM* | -4.3% | 3.26µM* | 8.1%
COc1ccc(N2CCN(C(=O)CCCn3c(=O)[nH]c4cc(Cl)ccc4c3=O)CC2)cc1 | -7.8% | 7.1 | u | -8.7% | u | -6.1%
S=C(NCC1CCCO1)c1ccc(Br)cc1 (configuration not stated) | -0.2% | -84.5* | u | -12.4% | u | 1.6%
O=C(c1ccc2c3n(nc2c1)-c1ccc(Cl)cc1CO3)N1CCOCC1 | u | -1.7 | u | -24.5% | u | -26.1%
C(=N\N(Cc1ccccc1)c1ccccc1)/c1cccnc1 | 1.0% | -18.7 | 4.9% | 2.9% | 2.9% | -17.7%
CC1Cc2cc(S(=O)(=O)NCc3ccccc3Cl)ccc2N1C(=O)C1CCC1 (configuration not stated) | x | x | 14.6µM* | x | 7.31µM* | x
Cc1ccccc1NC(=S)N/N=C/c1ccc(O)cc1O | u | 71.7 | 10.3µM* | 10.3µM* | 9.2µM* | 13.4%
COc1ccc(S(=O)(=O)c2nnn(-c3ccc(C(C)C)cc3)c2C)cc1 | x | x | 14.6µM* | x | 14.6µM* | x
COc1ccc(-c2csc(CCN3N=C(C)CC3=O)n2)cc1 | -12.1% | -53.0* | u | 0.0% | u | -4.9%
CCOc1ccc(S(=O)(=O)Nc2cc(Cl)ccc2OC)c2cccnc12 | x | x | 14.6µM* | x | 14.6µM* | x
NS(=O)(=O)c1ccc(NC(=O)CN2CCN(S(=O)(=O)c3ccc(F)cc3)CC2)cc1 | 8.1% | 6.3 | 20.6µM* | 3.2% | 20.6µM* | -9.4%
Cc1ccc(N=c2c([N+](=O)[O-])nn(-c3ccc(Cl)cc3)n2O)cc1C | 18.5% | 23.0 | 1.1% | 26.0% | 6.9% | 0.8%
